# Data: PubChem BioAssay (NCI)
# About 79,000 compounds went through this panel and 15% of them were active in at least one assay; those are over-represented in the sample as a whole. A number with no mark means an inactive call. Calls of active or inactive are those of the source. Cut-off read from the data, not from the text of the source: active = growth inhibition above about 70%; inactive = the rest.
# Experiment: NCI Yeast Anticancer Drug Screen. Data for the rad14 strain (AID 159);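 note: 0% = growth of vehicle-treated control cultures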
# Details: S. cerevisiae rad14 strain growth inhibition, hits give high values
# Description: Growth inhibition of yeast strains with defined genetic alterations is measured as a screen for potential anti-cancer activity. Selected strains with alterations in DNA damage repair or cell cycle control were exposed to compounds and growth inhibition was measured relative to vehicle treated controls. The strain used in this assay is rad14
Structure (SMILES),growth inhibition (at 1.2 µM) [%],growth inhibition (at 3.7 µM) [%],growth inhibition (at 11.0 µM),growth inhibition (at 33.0 µM),growth inhibition (at 100.0 µM)
COc1cc(O)c2c(c1O)C(=O)c1cc(C)ncc1C2=O,31,47,70% (active),91% (active),94% (active)
Nc1ccc2c(c1)C(=O)c1ccc(F)cc1-2,6,13,15%,18%,22%
Cn1c(=O)c2c(nc(N)n2C2OC(CO)C(O)C2O)n(C)c1=O (stereo not given),-4,-4,-6%,-7%,0%
C=C1CC(CCCl)(c2ccccc2)OC1=O (stereo not given),-2,25,60%,95% (active),99% (active)
Cc1c(C(C)C)cc(OCCO)cc1C(C)C,-3,-7,-2%,-4%,36%
Cc1ccc2nc(-c3cccc([N+](=O)[O-])c3)oc(=O)c2c1,-10,-6,-4%,-19%,-16%
CC(C)OC(=O)Nc1ccc2nc(-c3cscn3)[nH]c2c1,-4,-6,-4%,16%,99% (active)
O=C1C=C(N2CCN(c3ccccn3)CC2)C(=O)c2c(O)ccc(O)c21,9,14,29%,69%,87% (active)
